These results are taken from PubChem BioAssay AID2129 (The Scripps Research Institute Molecular Screening Center, 2009).

Among all 320,000 compounds or so, about 2,200 (0.69%) were called active.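 How the source made its calls: active means inhibition above the mean of all tested compounds plus 3 SD, cutoff set per campaign (cut at about 30% in these data); inactive means the rest.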 The full list was thinned out, with actives kept by preference.

Usually inhibition stands for the drop in the measured response relative to a control, in per cent.

Sequence of Bcl-2-like protein 1 (Homo sapiens) (Q07817 whole entry, looked up): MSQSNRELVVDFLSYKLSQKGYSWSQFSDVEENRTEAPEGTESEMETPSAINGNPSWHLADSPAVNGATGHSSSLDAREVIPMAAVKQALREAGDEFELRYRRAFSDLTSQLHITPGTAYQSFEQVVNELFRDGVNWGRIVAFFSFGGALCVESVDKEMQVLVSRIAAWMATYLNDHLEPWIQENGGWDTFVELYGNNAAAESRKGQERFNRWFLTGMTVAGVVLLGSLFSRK

This assay has as its target Bcl-2-like protein 1 (Homo sapiens) (UniProt Q07817). The assay can be described thus: inhibitors of human Bcl-xL, primary screen, biochemical, fluorescence polarization, HTS (AID 2129).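 Further: 0% = DMSO wells and 100% = unlabeled Bim-BH3 peptide competitor; inhibitors lower millipolarization by displacing the labeled peptide.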 Particulars: GST-Bcl-xL / FITC-Bim BH3 peptide fluorescence polarization; at 10.9 µM; stronger effect = higher value.
As to `CCn1c(SCC(=O)NC2=NCCS2)nnc1C(C)NC(=O)c1ccccc1F` (stereo not given), the inhibition is -1.19% (inactive).
With `COc1ccc(CCn2ccc(O)c(Cc3ccc(Cl)cc3Cl)c2=O)cc1OC` the figure was 4.67% (inactive).
Under `CCOCCCNc1nc(-c2ccccc2)nc2ccccc12` stands 1.72% (inactive); under `Cc1cc2ccccc2n1CCC(=O)O`, 52.5% (active).
Under `CCC(CC)c1nnc(NC(=O)/C=C/c2ccco2)s1` stands 4.39% (inactive); under `CSc1ccc(CN(C)CC(=O)NCc2ccc(F)cc2)cc1`, 5.75% (inactive); under `COc1cccc(C2Nc3cccc4cccc(c34)N2)c1`, 20.6% (inactive).
For the compound `CCOCCCNC(=O)C(NC(=O)CNC(=O)c1ccccc1)c1ccc(OC)cc1` (stereo not given), the inhibition was 3.02% (inactive).
With `O=C(COc1cccc(Cl)c1)NCc1ccccc1` the figure was 3.14% (inactive).
Turning to `CC(=O)N1CCc2c(sc(NC(=O)CCS(=O)(=O)c3ccc(C)cc3)c2C(N)=O)C1`, the inhibition is 6.13% (inactive).
Under `CC1CCN(C(=S)NC(=O)c2ccccc2Br)CC1` stands 1.04% (inactive); under `N#CC1=C(N)C(C#N)(C#N)[C@H](c2ccsc2)[C@H]2COCC=C12`, 37.8% (active).
With `Cc1oc2c(c1C(=O)N1CCOCC1)C(=O)c1ccccc1C2=O` the figure was -1.81% (inactive); with `CC(C)(C)c1ccc(C(CC(=O)O)NS(=O)(=O)Cc2ccccc2)cc1` (stereo not given), -2.32% (inactive).
Regarding `C/C(CC(=O)NC(C)c1ccccc1)=N\NC(N)=S` (stereo not given), the inhibition is 4.39% (inactive).
Under `CC(=O)C1(C)N(O)C(C)(C)C(c2cccs2)=[N+]1[O-]` (stereo not given) stands 6.8% (inactive); under `CC/C(C)=N/Nc1nc2sc3c(c2c(=O)[nH]1)CC(C)(C)OC3`, 67.3% (active); under `COc1ccc(C(=O)NCC(c2ccco2)N2CCc3ccccc32)cc1OC` (stereo not given), 3.87% (inactive).
With `COc1ccc2[nH]c(C)c(CCN(Cc3cccs3)C(=S)Nc3ccccc3OC)c2c1` the figure was 59.5% (active); with `COCCNC(=O)C(c1ccc(C)cc1)N(C(=O)CCC(=O)Nc1ccccn1)c1cccc(C)c1` (stereo not given), 3.67% (inactive); with `Cc1nnsc1S(=O)(=O)Cc1ccccc1Cl`, 1.84% (inactive).
In the case of `O=C1Nc2ccccc2/C1=C/c1ccnc2ccccc12`, the inhibition was 2.91% (inactive).
With `COc1ccccc1Cn1c(CO)nc2ccccc21` the figure was 0.35% (inactive); with `CCOC(=O)N1CCN(CC(=O)n2c(C)c(C)c3ccccc32)CC1`, 9.52% (inactive); with `O=c1[nH]c2ccccc2n2c(-c3ccccc3)nnc12`, 43% (active).
With `O=C(N1CCCCC1)N1CCN(C(=O)N2CCCCC2)CC1` the figure was 6.91% (inactive); with `CCc1nnc(SCc2cccc(F)c2)nc1CC`, 1.39% (inactive); with `CCN1C(=O)[C@@H]2[C@@H](c3ccc(-c4ccc(OC)cc4)c(OC)c3)N3CCC[C@@]3(C(=O)OC)[C@@H]2C1=O`, 4.65% (inactive).
Under `COc1ccc(CCNC(=O)COC(=O)c2cc(=O)c3ccccc3o2)cc1` stands -7.08% (inactive).
As for `CCn1c2c(c3ccc(OC)cc31)CCCC2=O`, the inhibition was 5.26% (inactive).
With `CC(NC(=O)CSc1nc2c(cc1C#N)CN(C)CC2)c1ccccc1` (stereo not given) the figure was 36.7% (active); with `O=C(NCc1ccncc1)C1CCCN(S(=O)(=O)c2ccc(Br)cc2)C1` (stereo not given), 9.21% (inactive); with `CCOc1ccccc1Nc1ccc2nonc2c1[N+](=O)[O-]`, -3.2% (inactive).
Under `O=C(c1ccc(Cl)cc1)N1N=C(c2ccccn2)CC1(O)C(F)(F)F` (stereo not given) stands -13% (inactive); under `Cc1ccc2nc(N3C(=O)C(O)=C(C(=O)c4ccco4)C3c3cccc(O)c3)sc2c1` (stereo not given), 2.1% (inactive); under `Cc1ccc2[nH]c(C(=O)O)c(NC(=O)c3ccccc3[N+](=O)[O-])c2c1`, 3.72% (inactive).
With `Cc1cc(NC(=O)C(C)SCC(=O)Nc2ccccc2N2CCCCC2)no1` (stereo not given) the figure was -2.56% (inactive); with `COc1ccc(C(=O)C2CCCN(C(=O)c3ccc(OC)o3)C2)c(C)c1` (stereo not given), 7.44% (inactive); with `Clc1ccccc1CSc1nnc(-c2ccco2)c(-c2ccco2)n1`, 37% (active).
For `Cc1noc(C)c1C(=O)NCC1COc2ccccc2O1` (stereo not given), the inhibition was -7.18% (inactive).
As to `O=C(NC1CC2CCCC(C1)N2C(=O)N1CCCCC1)C1CCCCC1` (stereo not given), the inhibition is 0.87% (inactive).
With `Cc1cccc(Nc2nc(NCCO)nc(N3CCCC3)n2)c1` the figure was -0.55% (inactive); with `CC[C@]1(O)C[C@@H]2CN(CCc3c([nH]c4ccccc34)[C@@](C(=O)OC)(c3cc4c(cc3OC)N(C)[C@H]3[C@@](O)(C(=O)OC)[C@H](OC(C)=O)[C@]5(CC)C=CCN6CC[C@]43[C@@H]65)C2)C1`, 105% (active); with `COc1ccc(CN(C)Cc2nc3cc(OC)c(OC)cc3c(=O)[nH]2)c(OC)c1`, 85.4% (active).
For the compound `CN(c1ccc(OCC(=O)O)cc1)S(=O)(=O)c1ccc2ccccc2c1`, the inhibition is 4.89% (inactive).
With `COc1ccc(-c2onc3ccc(C(C)=O)cc23)cc1` the figure was 178% (active).
Take `CC1CC(C)CN(S(=O)(=O)c2cccc3nonc23)C1` (stereo not given): the inhibition was 3.55% (inactive).
With `CCOC(=O)c1c(C)oc(C)c(C(=O)OCC)c1=O` the figure was 2.36% (inactive); with `Cc1ccccc1N1C(=O)C2ON(c3ccccc3)C(c3ccncc3)C2C1=O` (stereo not given), 4.04% (inactive); with `Cc1ccc(SCC(=O)NNC(=O)c2ccc(S(C)(=O)=O)cc2)cc1`, 1.39% (inactive).
Under `O=C(CC1N=C2c3ccccc3N=C(SCc3ccccc3Cl)N2C1=O)NCc1ccco1` (stereo not given) stands 15% (inactive); under `Cc1cc(N2CCN(S(=O)(=O)c3ccc(C)c(C)c3)CC2)c2ccccc2n1`, 1.43% (inactive); under `O=C(CN1CCSCC1)N/N=C/c1ccc(F)cc1F`, 2.55% (inactive).
For `O=C1CCC(=O)N1c1ccc(NCCc2ccccc2F)c([N+](=O)[O-])c1`, the inhibition is 4.81% (inactive).
`COc1ccc(Nc2cc(Cl)ccc2C(=O)O)cn1`: the inhibition is 50.8% (active).
With `C/C(=N\Nc1ncc(Cl)cc1Cl)c1ccc(S(=O)(=O)NCc2ccco2)cc1` the figure was 3.34% (inactive); with `CCOC(=O)c1oc2c(CN3CCN(CCO)CC3)c(O)c(CC)cc2c(=O)c1-c1nc2ccccc2s1`, 4.57% (inactive); with `O=C(c1ccc(F)c(S(=O)(=O)N2CCOCC2)c1)N(CCc1ccccc1)Cc1ccccc1`, 31.7% (active).
With `COc1ccc(CNc2nc3c(c(=O)[nH]c(=O)n3C)n2Cc2ccccc2)cc1` the figure was 2.21% (inactive).
Under `C[N+](C)(CCCCCC[N+](C)(C)CCCN1C(=O)c2cccc3cccc(c23)C1=O)CCCN1C(=O)c2cccc3cccc(c23)C1=O` stands 1.22% (inactive).
